Calls of active or inactive are those of the source. Unless noted, no rule for the calls is given here.
How the values were obtained:
[1] = tested on: Wnt5a (protein binding on small-molecule microarray); assay: small molecules binding Wnt5a protein – biophysical, small-molecule microarray, 635/667 nm fluorescence, primary screen (AID 1142); details: 635 nm fluorescence, higher = more signal;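 also: fluorescence read at 667 nm with signal to noise per printed feature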
[2] = ATP-based viability of Huh7 replicon cells – cell-based, CellTiter-Glo luminescence, basal, 48 h, cytotoxicity control for HCV replication inhibitor project, primary screen (AID 1143); details: higher = more signal, called active from +8 up or from −8 down;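 also: Huh7 hepatoma cells carrying a hepatitis C replication reporter with no stimulus; test concentration not given here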
[3] = Pseudomonas biofilm growth suppression – PAO1 strain, BacTiter-Glo luminescence, LB-PBS, primary screen (AID 1144); details: P. aeruginosa PAO1 biofilm, 12 h, higher = more signal
[4] = basal CRE-LacZ reporter activity in PC12 – cell-based, unstimulated, primary screen (AID 1145); details: no forskolin, luminescence, 4.5 h, higher = more signal, called active from +8 up or from −8 down
[5] = forskolin-driven CRE-LacZ activity in PC12 – cell-based, CRE-LacZ reporter, forskolin-stimulated, primary screen (AID 1146); details: luminescence, 4.5 h, higher = more signal, called active from +8 up or from −8 down;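 also: PC12 cells with 6xCRE LacZ reporter stimulated by forskolin 10 µM; beta-galactosidase reporter signal reflecting CREB driven transcription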
[6] = molecular target: Streptavidin (Streptomyces avidinii) (UniProt P22629); assay: compounds binding control protein streptavidin – biophysical, small-molecule microarray, 635/667 nm fluorescence, artefact control for SMM compound annotation, primary screen (AID 1147); details: higher = more signal;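 also: signal reflects streptavidin binding to arrayed compounds as a control protein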
Sequence of Streptavidin (Streptomyces avidinii) (P22629 whole entry, looked up): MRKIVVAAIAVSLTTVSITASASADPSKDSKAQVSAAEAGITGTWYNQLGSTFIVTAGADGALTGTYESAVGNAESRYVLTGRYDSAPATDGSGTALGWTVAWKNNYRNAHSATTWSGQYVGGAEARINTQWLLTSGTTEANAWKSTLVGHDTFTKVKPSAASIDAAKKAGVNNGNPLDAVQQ

[7] = probe aInhba binding on compound microarray – biochemical, small-molecule microarray, 635/667 nm fluorescence, primary screen (AID 1148); details: higher = more signal;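 also: score merges 667nm spot fluorescence with signal-to-noise for antibody binding to printed compounds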
Torsin-1A (Homo sapiens) [8] = molecular target: Torsin-1A (Homo sapiens) (UniProt O14656); assay: TOR1A wild-type binding on microarray – cell lysate, small-molecule microarray, lysate, 635/667 nm, primary screen (AID 1149); details: COS7 hTOR1A-WT lysate, 635 nm fluorescence, higher = more signal
Sequence of Torsin-1A (Homo sapiens) (O14656 whole entry, looked up): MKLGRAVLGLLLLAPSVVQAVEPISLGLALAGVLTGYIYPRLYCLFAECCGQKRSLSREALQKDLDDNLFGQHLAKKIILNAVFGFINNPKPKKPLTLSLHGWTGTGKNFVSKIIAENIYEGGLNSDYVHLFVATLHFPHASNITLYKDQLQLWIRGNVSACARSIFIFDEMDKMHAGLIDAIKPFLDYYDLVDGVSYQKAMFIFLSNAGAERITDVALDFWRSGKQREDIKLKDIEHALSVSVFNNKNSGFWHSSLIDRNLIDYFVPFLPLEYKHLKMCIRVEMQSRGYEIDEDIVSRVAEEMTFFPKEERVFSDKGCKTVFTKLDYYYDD

Torsin-1A (Homo sapiens) [9] = molecular target: Torsin-1A (Homo sapiens) (UniProt O14656); assay: torsin A mutant lysate binding on microarrays – cell lysate, small-molecule microarray, COS7 lysate, 635/667 nm fluorescence, primary screen (AID 1150); details: COS7 hTOR1A mutant lysate, 635 nm fluorescence, higher = more signal;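 also: score pools 667 nm emission and signal to noise measuring lysate protein binding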
[10] = tested on: Sonic hedgehog protein (Shh); assay: Sonic hedgehog microarray binding compounds – biochemical, small-molecule microarray, 635/667 nm fluorescence, primary screen (AID 1151); details: 635 nm fluorescence, higher = more signal;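 also: Shh protein binding to compounds spotted on small-molecule microarray slides; score combines spot fluorescence intensity with signal-to-noise across triplicate slides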

SMILES	composite z-score [1]	z-score [2]	z-score [3]	z-score [4]	z-score [5]	composite z-score [6]	composite z-score [7]	composite z-score (Torsin-1A (Homo sapiens) [8])	composite z-score (Torsin-1A (Homo sapiens) [9])	composite z-score [10]
O=C1OCCC=C[C@H]2OC34C=CCN(CCN5CCOCC5)C(=O)[C@H]3N(CCCCCO)C(=O)[C@@H]4C12 (stereo not given in full)	-0.135	0.201 (inactive)	-0.199 (inactive)	1.14 (inactive)	0.25 (inactive)	1.38	-0.253	1.14	1.52	0.139
[N-]=[N+]=NCc1ccccc1[C@H]1OC(c2ccc(OCCCO)cc2)=N[C@@]1(Cc1ccccc1)C(=O)N1CCCCC1	1.5	-5.29 (inactive)	0.437 (inactive)	-0.16 (inactive)	0.357 (inactive)	0.733	0.204	0.178	0.392	0.413
O=C1N(CCS(=O)(=O)c2ccccc2)c2ccccc2[C@@H]2OC(c3ccc(OCCCO)cc3)=N[C@]12Cc1ccccc1	-0.0372	-3.61 (inactive)	-0.157 (inactive)	1.26 (inactive)	-1.77 (inactive)	0.14	0.0091	0.422	0.208	1.95

Source: PubChem BioAssay
